From ChEMBL document CHEMBL3988442, “University of Dundee, Small-Polar-MMV Screening Library” (2021) come the findings set out here.

For some assays here: Potency and affinity values are given separately.

What all share (design): scale not given: direction of the effect not stated beside the values
Test [1] has as its target Protein translocase subunit SecA (Escherichia coli (strain K12)) (UniProt P10408). As to the kind of experiment: Assay to Identify E. coli SecA ATPase Inhibitors. The class given is functional. As to conditions: 30 µM.
Test [2] has as its target T1, Ubiquitin-activating enzyme e1, putative (Leishmania donovani (strain BPK282A1)) (UniProt E9BSI1).
T1 sequence (whole entry): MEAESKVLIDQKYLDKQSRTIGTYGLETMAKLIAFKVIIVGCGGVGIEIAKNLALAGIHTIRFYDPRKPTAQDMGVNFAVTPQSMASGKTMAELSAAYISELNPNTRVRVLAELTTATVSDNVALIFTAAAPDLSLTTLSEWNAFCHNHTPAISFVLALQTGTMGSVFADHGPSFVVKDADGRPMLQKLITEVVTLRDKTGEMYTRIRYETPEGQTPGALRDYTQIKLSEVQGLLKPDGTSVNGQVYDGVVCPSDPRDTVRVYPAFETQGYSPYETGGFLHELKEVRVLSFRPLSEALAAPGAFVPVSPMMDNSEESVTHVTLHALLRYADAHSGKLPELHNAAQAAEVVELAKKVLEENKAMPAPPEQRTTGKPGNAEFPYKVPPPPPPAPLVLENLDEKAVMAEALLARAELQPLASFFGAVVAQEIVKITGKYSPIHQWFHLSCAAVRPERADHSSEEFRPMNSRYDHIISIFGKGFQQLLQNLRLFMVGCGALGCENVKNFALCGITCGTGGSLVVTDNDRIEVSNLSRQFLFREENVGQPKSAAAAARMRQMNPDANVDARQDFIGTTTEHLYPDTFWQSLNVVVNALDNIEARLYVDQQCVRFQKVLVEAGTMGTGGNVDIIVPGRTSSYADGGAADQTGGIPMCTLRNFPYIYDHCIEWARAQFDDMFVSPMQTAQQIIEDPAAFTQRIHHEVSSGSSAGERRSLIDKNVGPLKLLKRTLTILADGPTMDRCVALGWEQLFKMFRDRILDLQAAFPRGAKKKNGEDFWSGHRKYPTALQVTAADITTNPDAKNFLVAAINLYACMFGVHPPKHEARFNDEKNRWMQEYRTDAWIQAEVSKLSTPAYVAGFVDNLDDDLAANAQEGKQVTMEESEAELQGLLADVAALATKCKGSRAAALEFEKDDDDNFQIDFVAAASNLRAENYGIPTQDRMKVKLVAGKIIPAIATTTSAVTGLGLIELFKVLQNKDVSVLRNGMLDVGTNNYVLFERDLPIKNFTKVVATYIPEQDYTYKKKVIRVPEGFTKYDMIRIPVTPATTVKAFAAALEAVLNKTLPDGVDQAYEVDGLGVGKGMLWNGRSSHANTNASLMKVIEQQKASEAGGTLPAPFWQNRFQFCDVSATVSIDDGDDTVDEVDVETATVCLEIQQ
Kind of test: Leishmania donovani Ubiquitin Activating Enzyme (LdE1). The class given is functional. The conditions noted are these: 30 µM.

Test [3] concerns the target AMP-activated protein kinase, AMPK (Homo sapiens) (UniProt P54646+O43741+P54619+Q9UGJ0+Q9Y478+Q13131+Q9UGI9). As to the kind of experiment: AMP-dependent Kinase enzyme assay. An in vitro enzyme assay that detects ADP turnover that is directly proportional to AMPK activity. This uses naive AMPK that is activated during the assay with MK-8722. The class given is functional. As to conditions: 30 µM.

The target in test [4] is Sialic acid-binding Ig-like lectin 9 (Homo sapiens) (UniProt Q9Y336). Kind of test: Hs-Siglec9 ALPHAscreen SOP 20170721. The conditions noted are these: 10 µM.
Sequence of Sialic acid-binding Ig-like lectin 9 (Homo sapiens) (Q9Y336 whole entry): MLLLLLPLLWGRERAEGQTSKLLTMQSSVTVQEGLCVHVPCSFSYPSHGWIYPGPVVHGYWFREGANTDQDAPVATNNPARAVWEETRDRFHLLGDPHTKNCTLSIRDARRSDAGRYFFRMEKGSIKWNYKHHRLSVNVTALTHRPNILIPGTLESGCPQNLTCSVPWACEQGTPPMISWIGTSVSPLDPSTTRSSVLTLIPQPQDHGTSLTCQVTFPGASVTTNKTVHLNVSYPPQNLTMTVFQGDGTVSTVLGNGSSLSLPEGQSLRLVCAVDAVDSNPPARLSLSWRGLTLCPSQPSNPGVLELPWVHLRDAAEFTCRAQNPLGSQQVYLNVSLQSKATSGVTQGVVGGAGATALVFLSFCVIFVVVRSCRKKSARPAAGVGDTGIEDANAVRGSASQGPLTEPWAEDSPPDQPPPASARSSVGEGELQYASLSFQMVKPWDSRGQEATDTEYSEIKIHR
The test system of another test is Trypanosoma cruzi. As to the kind of experiment: Trypanosoma cruzi phosphomannomutase and mannose-1-phosphate guanylyltransferase assay. In kind it is functional. The conditions noted are these: 10 µM.
The target of test [5] is T2, Arginase-2, mitochondrial (Homo sapiens) (UniProt P78540).
T2 sequence (whole entry): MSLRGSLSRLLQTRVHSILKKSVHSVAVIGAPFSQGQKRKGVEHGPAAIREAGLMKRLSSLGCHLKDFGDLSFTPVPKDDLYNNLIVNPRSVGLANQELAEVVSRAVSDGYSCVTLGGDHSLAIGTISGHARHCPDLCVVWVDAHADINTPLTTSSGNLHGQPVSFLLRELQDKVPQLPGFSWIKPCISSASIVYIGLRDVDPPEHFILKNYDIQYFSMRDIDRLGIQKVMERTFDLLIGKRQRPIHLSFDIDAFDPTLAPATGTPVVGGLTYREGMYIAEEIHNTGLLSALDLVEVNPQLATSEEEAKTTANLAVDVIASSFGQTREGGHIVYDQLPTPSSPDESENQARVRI
Kind of test: in vitro enzyme assay to detect the production of urea directly proportional to the activity of Arginase II. Note: in the data most compounds retested in dose-response had high values. In kind it is functional. The conditions noted are these: 33.3 µM.

Test [6] deals with T3, Proteasome subunit beta (Trypanosoma cruzi) (UniProt O96673).
T3 sequence (whole entry): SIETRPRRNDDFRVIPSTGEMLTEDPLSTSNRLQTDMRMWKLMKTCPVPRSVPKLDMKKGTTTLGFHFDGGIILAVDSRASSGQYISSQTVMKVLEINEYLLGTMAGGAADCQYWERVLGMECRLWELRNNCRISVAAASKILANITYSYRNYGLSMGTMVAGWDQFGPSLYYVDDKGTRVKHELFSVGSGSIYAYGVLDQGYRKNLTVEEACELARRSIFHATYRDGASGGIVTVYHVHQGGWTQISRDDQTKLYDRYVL
Kind of test: Trypanosoma cruzi proteasome chymotrypsin-like activity (TcProtChymo) assay. Note: in the data most compounds retested in dose-response had high values. The class given is functional. As to conditions: 9.37 µM.

The species entered for a further test is Homo sapiens. As to the kind of experiment: To identify inhibition of the IFN signalling (Jak-Stat) pathway via expression of an eGFP reporter gene under the control of an IFN-stimulated response element (ISRE) containing MxA promoter. In kind it is functional. As to conditions: 30 µM.
Test [7] has as its target T4, Tyrosyl-tRNA synthetase, putative (Trypanosoma cruzi (strain CL Brener)) (UniProt Q4DSP6).
T4 sequence (whole entry): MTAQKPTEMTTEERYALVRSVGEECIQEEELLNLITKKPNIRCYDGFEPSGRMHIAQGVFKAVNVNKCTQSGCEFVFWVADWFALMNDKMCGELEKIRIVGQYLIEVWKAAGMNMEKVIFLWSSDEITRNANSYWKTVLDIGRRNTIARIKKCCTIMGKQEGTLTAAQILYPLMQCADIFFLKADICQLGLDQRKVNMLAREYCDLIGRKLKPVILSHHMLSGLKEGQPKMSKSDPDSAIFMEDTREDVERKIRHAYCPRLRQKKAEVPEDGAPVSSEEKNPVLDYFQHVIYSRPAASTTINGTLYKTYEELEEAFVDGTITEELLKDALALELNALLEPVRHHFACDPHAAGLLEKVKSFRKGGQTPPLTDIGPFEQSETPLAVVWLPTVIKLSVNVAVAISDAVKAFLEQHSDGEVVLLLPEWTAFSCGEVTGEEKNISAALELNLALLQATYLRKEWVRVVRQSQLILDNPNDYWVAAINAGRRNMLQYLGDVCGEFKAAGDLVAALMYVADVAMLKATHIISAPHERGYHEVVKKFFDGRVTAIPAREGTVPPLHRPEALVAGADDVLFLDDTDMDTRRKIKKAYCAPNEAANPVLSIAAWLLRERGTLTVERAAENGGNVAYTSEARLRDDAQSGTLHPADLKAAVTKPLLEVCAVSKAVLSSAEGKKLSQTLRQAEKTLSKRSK
As to the kind of experiment: Trypanosoma cruzi tyrosyl tRNA synthetase (TcYRS) _High Tyrosine SOP. Note: in the data most compounds retested in dose-response had high values. In kind it is functional. The conditions noted are these: 30 µM.

Test [8] has as its target T4, Tyrosyl-tRNA synthetase, putative (Trypanosoma cruzi (strain CL Brener)). Kind of test: Trypanosoma cruzi tyrosyl tRNA synthetase (TcYRS) SOP. As to conditions: 30 µM. The class given is functional.
The target in test [9] is Chromo domain-containing protein 1 (Saccharomyces cerevisiae (strain ATCC 204508 / S288c) (Baker's yeast)) (UniProt P32657). Kind of test: ScCHD-1 Enzyme Inhibition Assay. Note: in the data most compounds retested in dose-response had high values. In kind it is functional. The conditions noted are these: 30 µM.
Sequence of Chromo domain-containing protein 1 (Saccharomyces cerevisiae (strain ATCC 204508 / S288c) (Baker's yeast)) (P32657 whole entry, the tested form may be a part): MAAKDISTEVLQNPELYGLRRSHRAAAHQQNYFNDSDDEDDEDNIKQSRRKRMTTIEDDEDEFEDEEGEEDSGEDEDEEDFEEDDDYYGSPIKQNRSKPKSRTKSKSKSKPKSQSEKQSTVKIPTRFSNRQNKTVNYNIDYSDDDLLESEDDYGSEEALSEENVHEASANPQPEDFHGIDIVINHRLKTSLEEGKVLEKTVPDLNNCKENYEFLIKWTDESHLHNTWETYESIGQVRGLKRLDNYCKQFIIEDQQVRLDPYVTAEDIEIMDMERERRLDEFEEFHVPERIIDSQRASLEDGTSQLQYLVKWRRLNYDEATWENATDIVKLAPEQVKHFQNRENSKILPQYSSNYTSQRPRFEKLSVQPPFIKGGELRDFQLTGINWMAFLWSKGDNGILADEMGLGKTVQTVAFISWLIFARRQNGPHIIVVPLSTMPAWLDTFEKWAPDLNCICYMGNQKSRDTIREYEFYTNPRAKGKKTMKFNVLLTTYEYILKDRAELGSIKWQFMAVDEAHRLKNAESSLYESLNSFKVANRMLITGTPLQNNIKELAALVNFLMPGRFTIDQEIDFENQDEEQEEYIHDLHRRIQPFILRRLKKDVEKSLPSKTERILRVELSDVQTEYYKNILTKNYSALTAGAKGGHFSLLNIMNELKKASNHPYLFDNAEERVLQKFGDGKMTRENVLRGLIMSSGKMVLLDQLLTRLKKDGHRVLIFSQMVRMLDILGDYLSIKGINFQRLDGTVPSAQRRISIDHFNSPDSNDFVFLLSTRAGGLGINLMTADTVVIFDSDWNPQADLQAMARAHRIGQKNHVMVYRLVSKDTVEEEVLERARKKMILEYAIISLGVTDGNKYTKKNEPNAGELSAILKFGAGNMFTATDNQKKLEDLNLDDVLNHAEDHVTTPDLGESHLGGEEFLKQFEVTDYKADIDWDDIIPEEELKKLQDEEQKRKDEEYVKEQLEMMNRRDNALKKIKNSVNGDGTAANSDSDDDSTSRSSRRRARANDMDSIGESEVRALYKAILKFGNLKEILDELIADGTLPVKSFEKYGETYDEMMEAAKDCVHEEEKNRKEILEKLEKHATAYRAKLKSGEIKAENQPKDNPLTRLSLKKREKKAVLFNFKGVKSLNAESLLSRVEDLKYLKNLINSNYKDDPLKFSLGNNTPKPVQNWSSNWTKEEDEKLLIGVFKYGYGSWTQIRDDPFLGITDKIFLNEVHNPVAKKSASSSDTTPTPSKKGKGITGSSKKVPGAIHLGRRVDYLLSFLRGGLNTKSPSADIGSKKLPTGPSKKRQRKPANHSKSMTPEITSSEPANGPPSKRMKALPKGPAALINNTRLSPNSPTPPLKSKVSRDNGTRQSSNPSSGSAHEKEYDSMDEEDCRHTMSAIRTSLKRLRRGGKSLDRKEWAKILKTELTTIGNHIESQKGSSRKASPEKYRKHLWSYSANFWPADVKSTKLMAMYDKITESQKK

Sequence of Protein translocase subunit SecA (Escherichia coli (strain K12)) (P10408 whole entry): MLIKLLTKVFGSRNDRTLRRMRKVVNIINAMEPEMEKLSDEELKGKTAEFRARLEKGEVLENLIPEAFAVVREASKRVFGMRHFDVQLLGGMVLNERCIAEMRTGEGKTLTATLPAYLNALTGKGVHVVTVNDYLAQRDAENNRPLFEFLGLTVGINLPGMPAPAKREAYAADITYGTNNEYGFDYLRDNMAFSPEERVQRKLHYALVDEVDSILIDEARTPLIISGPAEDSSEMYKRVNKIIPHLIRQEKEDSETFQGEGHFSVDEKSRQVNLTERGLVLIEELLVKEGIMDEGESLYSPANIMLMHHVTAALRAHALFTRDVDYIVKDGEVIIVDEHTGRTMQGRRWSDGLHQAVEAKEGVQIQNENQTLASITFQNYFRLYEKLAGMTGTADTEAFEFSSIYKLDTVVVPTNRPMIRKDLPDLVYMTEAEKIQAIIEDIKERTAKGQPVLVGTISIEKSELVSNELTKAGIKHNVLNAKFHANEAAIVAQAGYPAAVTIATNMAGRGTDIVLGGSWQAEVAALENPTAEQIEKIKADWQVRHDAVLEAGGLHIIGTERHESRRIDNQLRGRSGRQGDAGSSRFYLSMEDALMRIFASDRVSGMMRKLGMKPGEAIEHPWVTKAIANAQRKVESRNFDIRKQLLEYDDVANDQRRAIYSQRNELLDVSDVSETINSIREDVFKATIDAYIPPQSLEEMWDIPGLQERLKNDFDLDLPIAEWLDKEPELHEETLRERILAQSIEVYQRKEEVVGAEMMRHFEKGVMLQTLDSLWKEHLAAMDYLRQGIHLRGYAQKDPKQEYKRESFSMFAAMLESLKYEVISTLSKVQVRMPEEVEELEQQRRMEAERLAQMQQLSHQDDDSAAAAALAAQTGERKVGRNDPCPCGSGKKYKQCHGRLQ

For the compound `Cc1ccc(C2CSCCN2C(=O)c2ccc(C(N)=O)cc2)o1` (stereo not given), the Percent Effect in test [1] was -2.99%; in [2] it was 5.41%; in test [3], -7.52%; in test [4], 13.6%; in the test with Trypanosoma cruzi it was 1.47%; in test [5], 20.6%. Also, the Percent Effect is 10% in test [6]; -21.9% in the test filed under Homo sapiens; 4.3% in test [7]; 11.1% in test [8]; -2.9% in [9].
Take `CCN1CCN(C2CCN(Cc3nnc(C(C)(C)C)o3)CC2)C1=O`: the Percent Effect in test [1] was -4.08%; in test [2] it was 13%; in [3], 7.53%; in test [4], -0.00786%; with Trypanosoma cruzi it was 0.686%; in test [5], 1.05%. Also, the Percent Effect was 10.3% in [6]; 4.76% in the test filed under Homo sapiens; 7.62% in test [7]; 14.1% in [8]; -21.7% in test [9].
In the case of `CNC(=O)c1ccc(C(=O)N2CCCC(n3cc(C)cn3)C2)cn1` (stereo not given), the Percent Effect was -7.4% in [1]; 26% in [2]; -0.148% in test [3]; 5.41% in test [4]; 9.18% with Trypanosoma cruzi; 3.56% in test [5]. The Percent Effect in [6] is 12%; in the test listed under Homo sapiens, 26.2%; in test [7], 9.71%; in test [8] it was 26.8%; in test [9], -11.2%.
As to `O=S(=O)(NC1=NCN(CCc2cccs2)CN1)c1ccc(F)cc1`, the Percent Effect in test [1] was 1.07%; in test [2], 4%; in [3], 3.26%; in [4], 4.09%; with Trypanosoma cruzi, -4.91%; in test [5], -7.57%. In addition, the Percent Effect in test [6] was 14.1%; in the test listed under Homo sapiens, -6.32%; in test [7], 5.29%; in test [8], 10.3%; in [9] it was -10.7%.
As for `CN(C(=O)CCNC(=O)NC1CCCCC1)c1ccccc1`, the Percent Effect in test [1] was -3.57%; in test [2], 21.1%; in test [3] it was -2.45%; in test [4], -10.2%; in the test with Trypanosoma cruzi, 3.21%; in test [5] it was -1.18%. For the same compound, the Percent Effect in test [6] is 14.3%; in the test filed under Homo sapiens it was 8.02%; in test [7], 3.19%; in test [8], 13%; in test [9], -0.404%.
On to `CCOc1ccccc1C(CC(=O)Nc1ccccc1F)NC(C)=O` (stereo not given), for which the Percent Effect in [1] is -4.23%; in [2], 10.5%; in test [3], 0.587%; in [4], 13.4%; in the test on Trypanosoma cruzi, 2.82%; in test [5], -1.92%. Besides, the Percent Effect in test [6] was -4.18%; in the test filed under Homo sapiens, -32.5%; in test [7] it was 3.43%; in test [8], 9.76%; in [9], -4.56%.
For the compound `COCC(=O)N1CCC[C@]2(C(=O)N(C)C)CN(c3ccccn3)C[C@@H]2C1`, the Percent Effect in [1] is -2.73%; in test [2], 5.33%; in test [3], -3.72%; in test [4] it was 0.562%; in the test with Trypanosoma cruzi, 5.02%; in test [5], -50.4%. Moreover, the Percent Effect is 16.2% in test [6]; -8.04% in the test filed under Homo sapiens; 6.25% in test [7]; 5% in test [8]; -8.42% in test [9].
As for `CC(=O)Nc1nc(C(=O)Nc2ccc(N3CCCCC3)nc2)cs1`, the Percent Effect in [1] is -1.91%; in [2] it was -3.8%; in test [3], 22.9%; in [4] it was 0.734%; with Trypanosoma cruzi, -3.18%; in [5], -1.5%. In addition, the Percent Effect in [6] is 10.6%; in the test listed under Homo sapiens it was 11.2%; in [7], 9.38%; in [8], 10.1%; in [9], -11.6%.
With `CCn1cc(CN2CCCC(CO)(CCc3ccccc3)C2)c(C)n1` (stereo not given), the Percent Effect is -3.86% in test [1]; 8.11% in [2]; -1.51% in [3]; 28.3% in test [4]; 5.18% with Trypanosoma cruzi; 18.1% in test [5]. For the same compound, the Percent Effect in test [6] is 12.1%; in the test listed under Homo sapiens, -7.2%; in test [7], 0%; in test [8], 11.1%; in test [9], -12.5%.
Regarding `CCn1cc(CN2CCCN(C(=O)CCCn3cncn3)CC2)cn1`, the Percent Effect in test [1] was -2.76%; in test [2], 0%; in test [3], 7.06%; in test [4], 6.78%; in the test with Trypanosoma cruzi, 5.43%; in test [5], 1.42%. Besides, the Percent Effect was 5.91% in test [6]; 17.2% in the test filed under Homo sapiens; 4.85% in test [7]; 14.6% in [8]; -6.03% in test [9].
